Growth data for 40 compounds are collected here from PubChem BioAssay (NCI).

SMILES strings stand for the structures. The panel holds about 83,000 compounds, 20% with a hit somewhere; the sample as a whole holds those more often.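 Compound tested at a single concentration for 48 hours in 96-well plates; a percent growth value below 10 was scored as active.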 The source made the active and inactive calls.

The test relates to NCI/ADR-RES ovarian. Briefly: NCI-60 one-dose screen, 48 h (100 = growth as untreated, 0 = no growth, -100 = all killed). The following applies: 10 µM unless noted. How it is done:
Growth inhibition of the NCI/ADR-RES human […] tumor cell line is measured as a screen for anti-cancer activity. Cells are grown in 96 well plates and exposed to the test compound for 48 hours. Compounds are tested at a single concentration, which is 10^-5 M for most compounds. The reported endpoint is percent growth (GI% or GIPRCNT), where numbers from 0 - 100% represent growth inhibition, and numbers from -100% - 0 represent cell death. For example, a value of 40 represents 60% growth inhibition. A value of 0 means no net growth occurred over the course of the experiment. A value of -40 indicates 40% of cells at the beginning of the experiment died by the end of the experiment. A value of -100 means all cells are dead at the end of the experiment.
NCI-60 Human Tumor Cell Lines Screen was performed using the standard one-dose NCI protocol, which is described in more detail at https://dtp.cancer.gov/discovery_development/nci-60/default.htm.
Compounds with GIPRCNT values below 10 were considered active. Activity score was based on GIPRCNT using the following formula: […]
Score is 0 for GIPRCNT values of 100 or above, 50 for GIPRCNT values of 0, and 100 for GIPRCNT values of -100.
Turning to `Cc1c(C(=O)/C=C/Nc2c(Cl)cc(S(N)(=O)=O)cc2Cl)sc2nc3ccccc3n12`, the growth is 110% (inactive).

As for `COc1cc(C2CC(c3cccc(Br)c3)=NN2C(C)=O)cc(OC)c1OC` (stereo not given), the growth is -19.5% (active). Then `CCOC(=O)Nc1ccc(-c2nc(-c3cccc(OC)c3)c(-c3ccnc(Br)c3)[nH]2)cc1`, with 27.6% (inactive). Then `Cc1ccc(C(CC(=O)O)c2c(C)[nH][nH]c2=O)cc1` (stereo not given), with 102% (inactive).

Regarding `CCOC(=O)Cn1c(C)c(/C=N/NC(=O)c2cc3c(ccc4ccccc43)o2)c2ccccc21`, the growth is 8.7% (active). As to `c1ccc(CO[C@H]2CO[C@H]3[C@@H]2OC[C@@H]3Oc2ccc(Nc3ncnc4ccsc34)cc2)cc1`, the growth is 73.3% (inactive). `CCCCNC(=O)Oc1ccc(/C(=C(\C)c2ccc(Cl)cc2)c2ccc(OCCN3CCCCC3)cc2)cc1`: the growth is 85.2% (inactive). Consider `CNCCCNc1nc2ccccc2c2c(=O)c3cc(OC)ccc3sc12`, for which the growth was 80.6% (inactive). Regarding `O=C(COc1ccc(/C=C2\Cc3ccc(Cl)cc3C2=O)cc1)Nc1nc2ccccc2s1`, the growth is 99.2% (inactive). With `c1ccc2cc(C[n+]3ccn(CCCCCCn4cc[n+](Cc5ccc6ccccc6c5)c4)c3)ccc2c1`, the growth was 100% (inactive). With `COc1ccc(C(=O)C[C@]2(O)C(=O)Nc3c(Cl)ccc(Cl)c32)cc1` the figure was 14.1% (inactive); with `CCOC(=O)Nc1ccc(-c2nc(-c3cccc(OCCN4CCOCC4)c3)c(-c3ccnc(Br)c3)[nH]2)cc1`, 60.7% (inactive); with `Cc1nc2nc(SCC(=O)O)[nH]c2c(=O)[nH]1`, 105% (inactive).

On to `O=C(N/N=C/[C@@H](O)[C@H](O)[C@H](O)CO)c1ccc(NC(=O)c2cccnc2)cc1`, for which the growth was 112% (inactive). With `S=C(c1cccs1)N1CCN(c2cccc(Cl)c2)CC1` the figure was 104% (inactive); with `COc1ccc(-c2ncnc3c2ncn3CC#CCCl)cc1`, 56.2% (inactive); with `COc1ccc2c(c1)c(-c1nn3cc(-c4cccs4)nc3s1)cn2C`, 80.3% (inactive). As for `CC(C)(C)NC(=O)C(OC(=O)c1cccc(Cl)c1)c1ccc(Cl)cc1` (stereo not given), the growth was 101% (inactive). Take `CN(C)CC#Cc1ccc2ncc(C#N)c(Nc3ccc(F)c(Cl)c3)c2c1`: the growth was 42.9% (inactive).

With `CCCCCCNC(=O)Oc1ccc(/C(=C(\C)c2ccc(Cl)cc2)c2ccc(OCCN(CC)CC)cc2)cc1`, the growth is 72.7% (inactive).

`Cc1nc2ccccc2c(/C=C/c2ccc(Cl)cc2)c1C(=O)/C=C/c1cccs1`: the growth is 80.7% (inactive). As to `COC(=O)/C=C1\S/C(=N\Nc2ccc([N+](=O)[O-])cc2[N+](=O)[O-])N(C2CCCCC2)C1=O`, the growth was 29.7% (inactive). For the compound `COc1cc2oc(-c3ccc(O)cc3)cc(=O)c2c(O)c1-c1c(OC)cc(O)c2c(=O)cc(-c3ccc(O)cc3)oc12`, the growth is 79.6% (inactive). With `C=C1C(=O)O[C@H]2[C@H]1CC/C(COC(=O)CCC(=O)NCCOCCOCC(=O)Nc1ccc(OC)c(C(N)=O)c1O)=C\CC[C@@]1(C)O[C@@H]21` the figure was 103% (inactive); with `CNC(=O)c1[nH]cc(-c2ccccc2)c1-c1cc(OC)c2c(c1OC)OCO2`, 101% (inactive). Then `O=C(N/N=C/c1c(Cl)cccc1Cl)c1ccc(C(F)(F)F)nc1Nc1cccc(C(F)(F)F)c1`, with -4.2% (active); and `CN1C(=O)N(C)C2Nn3c(s/c(=C\c4ccccc4)c3=O)=NC21` (stereo not given), with 99.7% (inactive); and `CCCCCCn1c(-c2ccc(C(=O)O/N=C(\N)c3ccc4c(c3)OCO4)cc2)nc(-c2ccccc2)c1-c1ccccc1`, with -52.8% (active). Then `COc1ccc(OC)c(/C=C/C(=O)N/N=C/c2ccc(Cl)cc2)c1`, with 3.82% (active); and `Cc1ccc(C(C)C)cc1C(=O)C[n+]1ccccc1`, with 107% (inactive).

For the compound `COc1cccc(OC)c1C(=O)N[C@@H]1C(=O)N2[C@@H]1SC(C)(C)[C@@H]2C(=O)O`, the growth is 101% (inactive). With `N#C/C(=C\c1cccc2cnccc12)n1nnc2cccc(F)c21` the figure was 23.8% (inactive); with `NCCNc1nc2ccccc2c2c(=O)c3cc(F)ccc3sc12`, 78.8% (inactive). Turning to `C[C@]12CC[C@@H]3c4cc(OC(F)F)c(OS(N)(=O)=O)cc4CC[C@H]3[C@@H]1CC[C@@H]2O`, the growth was -1.45% (active).

For the compound `CCCCOc1ccc(/C=N/NC(N)=S)cc1`, the growth was 85.5% (inactive). For the compound `Cc1ccc(-c2nc(N3CCN(CC(=O)Nc4ccc(Cl)c(C(F)(F)F)c4)CC3)c3ccccc3n2)cc1`, the growth was 86.5% (inactive).

With `CN(C)CCN1CCN(c2ncccc2C2Nc3ccccc3-n3cccc32)CC1` (stereo not given), the growth was 104% (inactive). With `O=C1/C(=C/c2ccccc2[N+](=O)[O-])Oc2ccc(O)c(O)c21` the figure was 37.6% (inactive). `CCN1C(=O)N(CC)C2Nn3c(s/c(=C4\C(=O)N(CC(C)C)c5ccccc54)c3=O)=NC21` (stereo not given): the growth is 11.3% (inactive). With `O=CN(SSN(C=O)C1CCCCC1)C1CCCCC1` the figure was 116% (inactive).
